Test results reported in PubChem BioAssay AID624134 (Broad Institute, 2012).
In all, about 1,600 compounds went through this assay and about 1,100 (69%) were called active. The set was probably picked from earlier hits. The list is a sample of the results. Entries with a potency or affinity are not part of this list. Results filed as inconclusive are left out.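 The calls were made as follows: active = signal drop with fitted half-maximal concentration no higher than twice the top valid tested concentration; inconclusive = flat curve with 30 to 70% signal loss, or poor fit; inactive = the rest, including signal rises and flat curves within 30%.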 Non-standard residues stand in square brackets, D forms with d. Residues, ends and D or L forms follow the SMILES beside them. *: point of attachment. Ac5c = NC1(C(=O)O)CCCC1; Cbz = O=C(OCc1ccccc1)*

assay: loss of viability in HepG2 cells – cell-based, CellTiter-Glo, cherry-picked, cytotoxicity control for Shn3 inhibitor project, dose response (AID 624134); settings: CellTiter-Glo ATP luminescence, 48 h; series mostly up to 35 µM

Compound | outcome
OCCNc1nc(Nc2ccc(Cl)cc2)nc(N2CCCC2)n1 | inactive
CCCn1c(C)cc(C(=O)CN2C(=O)c3ccccc3S2(=O)=O)c1C | inactive
O=C1S/C(=C\c2ccc(N3CCOCC3)o2)C(=O)N1Cc1c(F)cccc1Cl | inactive
COc1c(C)cc(C(=O)C2CCCN(C(=O)c3cccc(-n4cccn4)c3)C2)cc1C (configuration not stated) | inactive
Cc1nc2scc(C)n2c(=O)c1S(=O)(=O)Nc1ccc(N2CCOCC2)c(Cl)c1 | inactive
O=C(CSc1nc2ncc(Cl)cc2[nH]1)N1CCOCC1 | inactive
CC(C)(C)C(=O)Nc1ccc(NC(=O)c2ccco2)nc1 | inactive
COc1ccc(S(=O)(=O)NCCC(=O)OCC(=O)NC2CC2)cc1 | inactive
O=C(CSc1nnc(Nc2ccccc2)s1)NC1CCS(=O)(=O)C1 (configuration not stated) | inactive
Cc1ccc(S(=O)(=O)N2CCCCC2)cc1NS(=O)(=O)c1ccccc1F | inactive
COc1cccc(C2CC(c3ccc(C)cc3)=NN2C(=O)c2ccccc2F)c1OC (configuration not stated) | inactive
Cc1cc(C(=O)Cn2cnc3cc(F)ccc3c2=O)c(C)n1C1CC1 | inactive
CCCc1nc([N+](=O)[O-])c(S(=O)(=O)c2ccccc2)n1CC(C)C | inactive
Cc1ccc(C(=O)Nc2ccc3c(c2)C(=O)N(CC2CCCO2)C3=O)cc1 (configuration not stated) | inactive
COc1ccc([C@@]23Oc4cc(OC)cc(OC)c4[C@]2(O)[C@H](O)[C@H](C(=O)N(C)C)[C@H]3c2ccccc2)cc1 | inactive
CCN(CC)C(=O)C1CCCN(c2ccc([N+](=O)[O-])cc2[N+](=O)[O-])C1 (configuration not stated) | inactive
CCCCN1CC(COCc2ccccc2)Oc2cccc(Oc3ccc(C(C)C)cc3)c2S1(=O)=O (configuration not stated) | inactive
COc1cccc(-c2nc(NC3CCCC3)c3ccccc3n2)c1O | inactive
O=C(N[C@@H]1C/C=C\C[C@@H](CC(=O)N(CCO)Cc2ccccc2)C(=O)NC[C@H](c2ccccc2)OC1=O)OCC1c2ccccc2-c2ccccc21 | inactive

Compound | outcome
Cc1ccc(-c2nc3cccnc3o2)cc1NC(=O)COc1ccc(C(C)(C)C)cc1 | inactive
CC(C)CCC(C(=O)O)C(C)CC(=O)NNC(=O)c1ccco1 (configuration not stated) | inactive
CC(C)(C)N(Cc1ccccc1)C(=O)COC(=O)CCc1c[nH]c2ccccc12 | inactive
CCCCCCN1C[C@H](n2cc(-c3ccc(F)cc3)nn2)[C@@H](O)C[C@@H]1c1ccc(Cl)cc1 | inactive
CC(=O)N1c2ccc(S(=O)(=O)N3CCC(C(=O)N4CCN(c5cc(Cl)ccc5C)CC4)CC3)cc2CC1C (configuration not stated) | inactive
CCN(c1ccccc1)S(=O)(=O)c1ccc(Cl)c(NC(=O)CN(C)Cc2cccc(F)c2)c1 | inactive
Cc1cccc(C)c1NC(=O)CN(C)C(=O)c1cc(S(=O)(=O)N(C)C)ccc1N1CCCC1 | inactive
Oc1c(C(c2cccs2)N2CCC3(CC2)OCCO3)sc2ncnn12 (configuration not stated) | inactive
CCOC(=O)/C(=C\c1ccc([N+](=O)[O-])cc1)C(=O)c1cc(C(C)=O)c(Nc2ccccc2)s1 | inactive
CCOC(=O)c1[nH]c(C)c(/C(O)=C2\C(=O)C(=O)N(CCCN3CCOCC3)C2c2cccs2)c1C (configuration not stated) | inactive
CN1C(=O)c2cccc(NCCCCCCN3C(=O)c4ccccc4C3=O)c2C1=O | inactive
Cc1ccc(C)c(N2CCN(S(=O)(=O)c3ccc4[nH]c(=O)ccc4c3)CC2)c1 | inactive
Nc1cc(=O)[nH]c(SCC(=O)Nc2cccc([N+](=O)[O-])c2)n1 | inactive
CC1Cc2ccccc2N1Cc1cccc(S(=O)(=O)N(C)C)c1 (configuration not stated) | inactive
Cc1cccc(-c2noc(CN(C(=O)C(c3ccccc3)c3ccccc3)C(C)C)n2)c1 | inactive
CCCCNc1cccc2c1S(=O)(=O)N(CCCC)CC(COCc1ccccc1)O2 (configuration not stated) | inactive
C=CCn1c(C)cc(C(=O)CN2C(=O)c3ccccc3S2(=O)=O)c1C | inactive
CC(NNC(=S)N1CCN(c2ccccn2)CC1)c1nccc2ccccc12 (configuration not stated) | inactive
CCOC(=O)C1=C(C)N(CCCC(=O)O)C(=O)NC1c1ccc2ccccc2c1 (configuration not stated) | inactive

Compound | outcome
CC1Cc2cc(S(=O)(=O)N3CCC(C(=O)N4CCN(c5ccccc5F)CC4)CC3)ccc2N1C(=O)C1CC1 (configuration not stated) | inactive
CC(=O)N1c2ccc(S(=O)(=O)N3CCC(C(=O)N4CCN(c5ccccc5F)CC4)CC3)cc2CC1C (configuration not stated) | inactive
CC(=O)Oc1ccc(OC(C)=O)c(SCCCCCCl)c1 | inactive
CN1/C(=C\C(=O)CN2C(=O)NC3(CCCCCC3)C2=O)C(C)(C)c2ccccc21 | inactive
Cc1ccc(N2C(=O)c3cccc4c([N+](=O)[O-])ccc(c34)C2=O)c2cccnc12 | inactive
O=C(N[C@@H]1C/C=C\C[C@H](CC(=O)N(CCO)Cc2ccccc2)C(=O)NC[C@@H](c2ccccc2)OC1=O)OCC1c2ccccc2-c2ccccc21 | inactive
CN(CC(=O)Nc1cc(S(=O)(=O)N2CCCC2)ccc1Cl)Cc1ccc2c(c1)OCO2 | inactive
Cc1ccc(NC(=O)NCCCN2CCOCC2)cc1 | inactive
CC12CC(O)C3c4ccc(O)cc4CCC3C1CCC2=O (configuration not stated) | inactive
CCCCCOC(=O)c1[nH]c2c(c1C)C(=O)CC(c1ccco1)C2 (configuration not stated) | inactive
CCOC(=O)CNC(=O)C1(NC(=O)CNC(=O)OCc2ccccc2)CCCC1 (Cbz-Gly-[Ac5c]-Gly-OEt) | inactive
CCC(C)[C@H]1CNC(=S)N1CCc1cc(C(F)(F)F)cc(C(F)(F)F)c1 (some centres not stated) | inactive
CC(C)N=C(N)N=C(N)Nc1ccc(Cl)cc1 | inactive
Cc1cc(C)cc(C(=O)NCC(=O)OCC(=O)NCC(F)(F)F)c1 | inactive
CSC1SCC2C(=O)N(C)C(C(C)C)C(=O)OCC(NC(=O)c3cnc4ccccc4n3)C(=O)NC(C)C(=O)N(C)C1C(=O)N(C)C(C(C)C)C(=O)OCC(NC(=O)c1cnc3ccccc3n1)C(=O)NC(C)C(=O)N2C (configuration not stated) | inactive
O=C1ON=C(c2ccccc2)/C1=C/c1ccc(-c2ccccc2[N+](=O)[O-])o1 | inactive
Cc1cc(C(=O)COC(=O)c2ccccc2O)c(C)n1Cc1cccs1 | inactive
COc1ccc2c(CC(=O)OCC(=O)N(C)c3c(N)n(Cc4ccccc4)c(=O)[nH]c3=O)coc2c1 | inactive
CC(Oc1ccc(F)cc1)C(=O)N(CCC1=CCCCC1)c1c(N)n(Cc2ccccc2)c(=O)[nH]c1=O (configuration not stated) | inactive
